{"source": "PubChem BioAssay (NCI)", "note": "Compounds without any hit were thinned out: in the full panel of roughly 83,000, 20% have a hit.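 For each line, cells grew in 96-well plates with the test compound present at a single concentration for 48 hours.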 A number with no mark means an inactive call. Activity calls are given as the source filed them. The calls were made as follows: active = growth percent below 10; inactive = the rest.", "data": [{"system": "SF-268 CNS", "assay": "NCI-60 one-dose screen, 48 h (100 = growth as untreated, 0 = no growth, -100 = all killed)", "settings": "10 µM", "values": [{"smiles": "O=C(/C=C/c1ccc(Cl)cc1)c1nc2ccccc2n1Cc1ccc(F)cc1", "growth": "39.9%"}, {"smiles": "CC1=C(CCC=O)C2=C(C)C3(CC3)[C@@](C)(O)C(=O)C2=C1", "growth": "6.81% (active)"}, {"smiles": "O=C(NC([Se])=NC1CCCCC1)c1ccc2c(c1)OCO2", "growth": "122%"}, {"smiles": "C[C@H]1[C@H](OC(=O)CCC(=O)N(CCCc2cn(-c3ccc(C#N)cc3)nn2)CCNc2ccnc3cc(Cl)ccc23)O[C@@H]2OC3(C)CC[C@H]4[C@H](C)CC[C@@H]1[C@@]24OO3", "growth": "54.9%"}, {"smiles": "C[C@H]1[C@@H](Oc2ccc(-c3cn(-c4ccnc5cc(Cl)ccc45)nn3)cc2)O[C@@H]2OC3(C)CC[C@H]4[C@H](C)CC[C@@H]1[C@@]24OO3", "growth": "46.3%"}, {"smiles": "COc1ccc(/C=C/C(=O)c2nc3ccccc3n2Cc2ccc(Br)cc2)cc1", "growth": "68%"}, {"smiles": "COC(=O)CCn1c(-c2ccc(-n3cc(-c4ccc(O[C@H]5O[C@@H]6OC7(C)CC[C@H]8[C@H](C)CC[C@@H]([C@H]5C)[C@@]68OO7)cc4)nn3)cc2)nc2ccccc21", "growth": "31.8%"}, {"smiles": "C[C@H]1[C@H](OC(=O)CCC(=O)N(CCCc2cn(-c3ccc([N+](=O)[O-])cc3)nn2)CCNc2ccnc3cc(Cl)ccc23)O[C@@H]2OC3(C)CC[C@H]4[C@H](C)CC[C@@H]1[C@@]24OO3", "growth": "59.5%"}]}, {"system": "SF-295 CNS", "assay": "NCI-60 one-dose screen, 48 h (100 = growth as untreated, 0 = no growth, -100 = all killed)", "settings": "10 µM", "values": [{"smiles": "O=C(/C=C/c1ccco1)c1nc2ccccc2n1Cc1ccc(Br)cc1", "growth": "53.5%"}, {"smiles": "O=C(/C=C/c1ccco1)c1nc2ccccc2n1Cc1ccc(F)cc1", "growth": "76%"}, {"smiles": "COc1cc2cc(C(=O)N3C[C@@H](CCl)c4c3cc(OC(=O)N3CCN(C)[C@@H]5CSSC[C@@H]53)c3ccccc43)[nH]c2c(OC)c1OC", "growth": "-8.99% (active)"}, {"smiles": "C#CC[Se]C(=O)c1ccc2n[se]nc2c1", "growth": "25.4%"}, {"smiles": "O=C(/C=C/c1ccc(Cl)cc1Cl)c1nc2ccccc2n1Cc1ccc(F)cc1", "growth": "60.6%"}, {"smiles": "O=C(/C=C/c1ccc(Cl)cc1)c1nc2ccccc2n1Cc1ccc(Br)cc1", "growth": "73.3%"}, {"smiles": "CCOP(=O)(OCC)C(NC(C)=O)C(=O)SCCN", "note": "(stereo unspecified)", "growth": "93.2%"}, {"smiles": "COc1cc2cc(C(=O)N3C[C@@H](CCl)c4c3cc(OC(=O)N3CCN(C)[C@@H]5CSSC[C@H]53)c3ccccc43)[nH]c2c(OC)c1OC", "growth": "-43.2% (active)"}, {"smiles": "COc1ccc2cc([C@H](C)C(=O)[Se]CCC#N)ccc2c1", "growth": "-70.3% (active)"}, {"smiles": "CC12OOC(C)(OO1)C2CCC(=O)OCCNc1ccnc2cc(Cl)ccc12", "note": "(stereo unspecified)", "growth": "83%"}, {"smiles": "CC(C)N=C([Se])NC(=O)c1cccs1", "growth": "-14% (active)"}, {"smiles": "Cc1ccc2[nH]c(=S)n(-c3ccc(F)cc3)c(=O)c2c1", "growth": "98.9%"}, {"smiles": "CCOC(=O)C1=C(Nc2ccccc2)C(=O)OC12C(=O)Nc1ccccc12", "note": "(stereo unspecified)", "growth": "107%"}, {"smiles": "CC12CCC3(CCC(=O)NCCCNc4ccnc5cc(Cl)ccc45)[C@@](C)(OO[C@]3(C)O1)O2", "growth": "-1.94% (active)"}, {"smiles": "CC[C@]12C=CCN3CC[C@@]4(c5ccc(OC)cc5N(C)[C@H]4[C@@](O)(C(=O)OC)[C@@H]1OC(=O)CCCC[P+](C1CCCCC1)(C1CCCCC1)C1CCCCC1)[C@@H]32", "growth": "-19.6% (active)"}, {"smiles": "CC(=O)Oc1ccccc1C(=O)[Se]C(=NC(C)C)NC(C)C", "growth": "-79% (active)"}, {"smiles": "COCCOCCOCCOc1ccc(-n2cc(CCCN(CCNc3ccnc4cc(Cl)ccc34)C(=O)CCC(=O)O[C@@H]3O[C@@H]4OC5(C)CC[C@H]6[C@H](C)CC[C@@H]([C@H]3C)[C@@]46OO5)nn2)cc1", "growth": "40.5%"}, {"smiles": "C[C@H]1[C@@H](CC(=O)N[C@@H](Cc2coc3ccccc23)B(O)O)O[C@@H]2OC3(C)CC[C@H]4[C@H](C)CC[C@@H]1[C@@]24OO3", "growth": "-88.8% (active)"}, {"smiles": "COP(=O)(CC(F)(F)C(F)(F)F)OC", "growth": "100%"}, {"smiles": "CC12OOC(C)(OO1)C2CCC(=O)NCCNc1ccnc2cc(Cl)ccc12", "note": "(stereo unspecified)", "growth": "91.1%"}, {"smiles": "CC[C@]12C=CCN3CC[C@@]4(c5ccc(OC)cc5N(C)[C@H]4[C@@](O)(C(=O)OC)[C@@H]1OC(=O)CCC[P+](c1ccc(C)cc1)(c1ccc(C)cc1)c1ccc(C)cc1)[C@@H]32", "growth": "-89.1% (active)"}, {"smiles": "CC(C)N=C([Se])NC(=O)c1ccccc1", "growth": "-23.9% (active)"}, {"smiles": "CC[C@]12C=CCN3CC[C@@]4(c5ccc(OC)cc5N(C)[C@H]4[C@@](O)(C(=O)OC)[C@@H]1OC(=O)CCC[P+](C1CCCCC1)(C1CCCCC1)C1CCCCC1)[C@@H]32", "growth": "-13.5% (active)"}]}]}
